Screens from PubChem BioAssay.
PABP FP inh – PABP poly(A) RNA binding inhibitors, primary screen, biochemical, fluorescence polarization, uHTS. calls only at 35 µM. 290,000 compounds, 1% hits. Polyadenylate-binding protein 1 (Homo sapiens), P11940. AID 2014, 2009;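 note: calls also rest on retests at 20 µM and on dose response follow-up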
APOBEC3A inh – APOBEC3A ssDNA deaminase inhibitors, primary screen, selectivity assay for APOBEC3G inhibitor project, biochemical, FAM/TAMRA oligo cleavage fluorescence; DNA dC->dU-editing enzyme APOBEC-3A (Homo sapiens), P31941; recombinant A3A, FAM/TAMRA ssDNA deamination fluorescence; inhibition, % at 20 µM; 330,000 compounds, 0.41% hits;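 active = at least 40% inhibition at 20 µM here, with at most 30% in a related deaminase screen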;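 note: plate controls were A3A with DMSO for no effect and wells lacking A3A enzyme for full effect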
Target sequence (P31941 whole entry, looked up): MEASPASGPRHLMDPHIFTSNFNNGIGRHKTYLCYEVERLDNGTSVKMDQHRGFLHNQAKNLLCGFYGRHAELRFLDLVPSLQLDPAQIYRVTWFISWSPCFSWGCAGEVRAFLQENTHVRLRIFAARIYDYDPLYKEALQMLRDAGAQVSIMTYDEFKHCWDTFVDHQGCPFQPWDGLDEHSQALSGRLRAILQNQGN
A3G deaminase – APOBEC3G DNA deaminase inhibitors, primary screen, biochemical, fluorescence, single-stranded DNA substrate, uHTS. DNA dC->dU-editing enzyme APOBEC-3G (Homo sapiens), Q9HC16. recombinant A3G, ssDNA deamination FAM/TAMRA fluorescence. inhibition, % at 20 µM. 330,000 compounds, 0.28% hits. AID 493012, 2011;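 active = inhibition of at least 40% at 20 µM, with no more than 30% in the related APOBEC3A deaminase screen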;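 note: plate controls were DMSO wells with A3G for no effect and wells lacking A3G enzyme for full effect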
eIF4H FP inh – human eIF4H binding inhibitors, primary screen, translation initiation inhibitor project, biochemical, uHTS, fluorescence polarization | eIF4H fluorescence polarization binding assay | inhibition, % at 35 µM | 290,000 compounds, 0.94% hits | AID 2012, 2009;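 note: calls also rest on retests at 20 µM and on dose response follow-up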
MLLE-PAM2 inh – inhibitors of PABP1 MLLE–PAM2 peptide binding, primary screen, biochemical, fluorescence polarization, FITC-PAM2, GST-MLLE; inhibition, % at 20 µM; 360,000 compounds, 0.36% hits; AID 588489, 2011; in the data active = inhibition above about 35%, passing the limit was not always enough;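 note: plate controls were DMSO wells with GST-MLLE for no effect and wells lacking GST-MLLE protein for full effect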
PHOSPHO1 inh – PubChem AID 1565; Phosphoethanolamine/phosphocholine phosphatase (Homo sapiens), Q8TCT1; recombinant PHOSPHO1, absorbance phosphatase assay; inhibition, % at 13.3 µM; 290,000 compounds, 1.1% hits; in the data active = inhibition above about 60%
* = called active by the depositor; i = inactive; ? = inconclusive; nt = no result given; + = active, no number. An excerpt weighted towards active compounds, which were near 2.6% of everything screened. Unless noted, the rule behind the calls is not given here.

SMILES	PABP FP inh	APOBEC3A inh	A3G deaminase	eIF4H FP inh	MLLE-PAM2 inh	PHOSPHO1 inh
COc1ccc(C(=O)c2c(C(F)(F)F)oc3c2C(=O)c2ccccc2C3=O)cc1	i	-4	8	4	9	97*
OC1(c2ccc(Br)cc2)CN(c2ccccc2)C2=[N+]1CCS2 (stereo unspecified)	i	5	1	-6	37*	4
Oc1ccc(/C=N/NC(=S)Nc2cccnc2)cc1O	+	-5	-9	68	40*	3
N=C1S/C(=C\c2ccco2)C(=O)N1c1ccc2c(c1)OCO2	+	21	14	91	-11	-14
CC(C)c1ccccc1-n1c(SCc2cc(=O)oc3ccc4ccccc4c23)nnc1-c1cccnc1	+	-2	-10	58*	-41	-32
CCCCNC(=O)Oc1c(Br)cc2sc(=O)oc2c1Br	+	58	41	96*	nt	42
FC(F)(F)Oc1ccccc1C(c1nnnn1Cc1ccccc1)N1CCN(C/C=C/c2ccccc2)CC1 (stereo unspecified)	nt	nt	nt	nt	9	nt
CCN(Cc1cc2ccc(C)cc2[nH]c1=O)C(=O)c1cccnc1	+	-5	-10	84*	nt	-6
CCCCn1c(=O)[nH]c2nc3cc(NC(C)=O)ccc3nc2c1=O	+	-3	-6	98*	59	19
CCCCCc1ccc(C(=O)CCC(=O)OCC(=O)N(CC)c2c(N)n(Cc3ccccc3)c(=O)[nH]c2=O)cc1	nt	-1	-4	nt	-15	nt
COCCCNC(=S)N1CCC(NC(=O)c2ccco2)CC1	i	11	-3	4	-69	1
CC(=O)c1ccc(NC(=O)C(C)OC(=O)CCCN=C2NS(=O)(=O)c3ccccc32)cc1 (stereo unspecified)	nt	4	7	nt	-4	nt
COc1cc(NC(=O)c2cc3nc(C4CC4)cc(C(F)(F)F)n3n2)c(OC)cc1Cl	i	12	2	4	-4	60*
CCCCSc1nnc(-c2ccc(OC)cc2)n1C	i	-2	-4	0	-3	-1
CN(C)CCCN(C(=O)c1ccc(S(=O)(=O)N2CCCCCC2)cc1)c1nc2c(F)cc(F)cc2s1	nt	-4	-8	nt	-3	nt
COC(=O)c1ccc(CC(=O)c2c(C)cc(O)cc2O)o1	+	20	10	80*	1	4
O=C(OCc1ccccc1)N1CCC2CC1c1cc(NCCc3ccccc3)ccc12 (stereo unspecified)	nt	nt	nt	nt	-6	nt
Cc1nc(CC(=O)c2ccc(O)c(C)c2O)cs1	i	-3	-5	6	-12	8
S=C(NN=C1CCCCCC1)Nc1ccc(Cl)cc1	i	0	-7	-6	0	85*
CCC(=O)Nc1cccc(C2=NOC3(C2)C[C@@H](C(N)=O)N(C(=O)c2ccccc2C(=O)c2ccccc2)C3)c1 (stereo partly specified)	i	-4	-3	-6	-2	31
Nc1c(/C=C2/C=CC(=O)C(O)=C2)c(=O)nc2sc(CC(=O)N3CCCC3)nn12	+	9	7	55*	-34	40
Cc1cc(Cl)ccc1OCC(=O)Nc1ccccc1N1CCOCC1	i	-2	-4	-4	-12	-41
O=c1[nH]c2cc3c(cc2cc1CN(CCCO)Cc1nnnn1Cc1ccc(F)cc1)OCO3	i	0	13	4	46*	6
O=c1cc(CSc2ccc(Cl)cc2)[nH]c2[nH]n(-c3ccccc3)c(=O)c12	i	10	2	28	23	36
Nn1c(SC/C=C/c2ccccc2)nnc1-c1cccnc1	i	-2	-7	12	-64	-51
SMILES	PABP FP inh	APOBEC3A inh	A3G deaminase	eIF4H FP inh	MLLE-PAM2 inh	PHOSPHO1 inh
CC(C)(C)c1nc(S(=O)(=O)c2ccc(Cl)cc2)c(N2CCOCC2)o1	i	3	3	3	25	63*
CCn1c(=N)c(S(=O)(=O)c2ccc(Cl)cc2)cc2c(=O)n3ccccc3nc21	+	-1	-6	83*	nt	-10
Cc1occc1-c1n[nH]c(=S)n1C	i	-4	9	-3	-10	-96
COc1cc(CN2C[C@@H](CO)O[C@@H](n3cnc4c(NCC(C)C)ncnc43)C2)cc(OC)c1OC	nt	nt	nt	nt	10	nt
Cc1csc(=O)n1CC(=O)OCC(=O)NCc1ccc(F)cc1	nt	-2	-7	nt	9	nt
CCOC(=O)CNC(=O)C1CCC(CNS(=O)(=O)c2cccc3nsnc23)CC1 (stereo unspecified)	i	-3	-2	5	-1	65*
COc1ccc(-n2cc(CN3CCCC3)c(-c3cccc(F)c3)n2)cc1	i	1	-9	-5	-14	61*
Nc1nonc1-c1nc2ccccc2n1CC(=O)O	i	-2	-5	7	-7	8
O=C1NC(=O)/C(=C/c2ccc(-c3cc(C(=O)O)ccc3Cl)o2)S1	+	39	14	92*	-3	-11
Cc1cc(C)n(-c2cccc3cccnc23)n1	i	-2	-6	-3	-8	2
COc1cccc(NC(=S)N(CCCN2CCCC2)Cc2ccco2)c1	i	-5	0	+	7	1
O=C(/C=C/c1ccco1)c1cccnc1	+	33	7	56*	2	27
COC(=O)CC1C(=O)NCCN1C(=O)c1oc2c(C)c(C)ccc2c1C (stereo unspecified)	nt	nt	nt	nt	-5	nt
CSCC(=O)Nc1cc(C)on1	i	-1	-5	6	1	27
O=C(c1cc(COc2ccc3ncccc3c2)on1)N1CCCC(O)C1 (stereo unspecified)	i	5	-4	-10	11	48
CC(=O)c1c(C(C)=O)c(C)n(-c2cccc3cccnc23)c1C	+	-4	-9	101	24	12
CCC1CCCCN1Cc1ccc(CNS(=O)(=O)c2ccc3c(c2)oc(=O)n3C)o1 (stereo unspecified)	+	0	0	55*	-9	-2
CCN(CC)S(=O)(=O)c1ccc(C)c(NC(=O)CNc2cccc(S(=O)(=O)N3CCOCC3)c2)c1	nt	-2	-11	nt	7	nt
O=c1[nH]c2ccccc2nc1C(F)(F)C(F)F	i	1	-5	-2	-13	-5
